From PubChem BioAssay (NCI)
Compounds without any hit were thinned out: in the full panel of roughly 79,000, 15% have a hit. A number with no mark means an inactive call. Active and inactive are the calls of the source. Cut-off read from the data, not from the text of the source: active = growth inhibition above about 70%; inactive = the rest.

Experiments:
[1] = NCI Yeast Anticancer Drug Screen. Data for the rad50 strain (AID 155);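 note: 0% = growth of vehicle-only cultures of the same strain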; details: S. cerevisiae rad50 strain growth inhibition, hits give high values
Outline: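 A DNA repair-deficient yeast mutant serves as the test organism; compound-induced growth inhibition is calculated against vehicle-treated cells.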

[2] = NCI Yeast Anticancer Drug Screen. Data for the mec2-1 strain (AID 157); details: S. cerevisiae mec2-1 strain, hits give high values
Outline: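 Readout is yeast growth inhibition, normalised to vehicle-treated controls, in the mec2-1 strain exposed to compound.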

[3] = NCI Yeast Anticancer Drug Screen. Data for the sgs1 mgt1 strain (AID 161);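 note: 0% = growth of cultures given vehicle only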; details: S. cerevisiae sgs1 mgt1 strain, hits give high values
Outline: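 Yeast cells carrying a defined DNA-repair defect were exposed to test compounds. Growth inhibition was measured relative to vehicle-treated controls.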

[4] = NCI Yeast Anticancer Drug Screen. Data for the cln2 rad14 strain (AID 165);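 note: 0% = growth equal to vehicle treated cultures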; details: S. cerevisiae cln2 rad14 strain, hits give high values
Outline: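 Relative to vehicle controls, growth inhibition of compound-treated cln2 rad14 yeast was recorded.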

[5] = NCI Yeast Anticancer Drug Screen. Data for the bub3 strain (AID 167); details: S. cerevisiae bub3 mutant strain, hits give high values
Outline: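 Inhibition values come from growth of compound-treated mutant yeast normalised to vehicle-treated controls.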

[6] = NCI Yeast Anticancer Drug Screen. Data for the mlh1 rad18 strain (AID 175); details: S. cerevisiae mlh1 rad18 strain growth inhibition, hits give high values
Outline: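 Test agents were incubated with a yeast strain of defined genotype (DNA damage repair defect). Inhibition of growth was derived by comparison with vehicle-exposed cultures.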

[7] = at 5.0 µM (retest, dose inferred, filed as 0.5)
[8] = at 50.0 µM (retest, dose inferred, filed as 5.0)

Row | SMILES | growth inhibition [1, 7] [%] | growth inhibition [1, 8] | growth inhibition ([1]; at 50.0 µM) | growth inhibition [2, 7] [%] | growth inhibition [2, 8] | growth inhibition ([2]; at 50.0 µM) | growth inhibition [3, 7] | growth inhibition [3, 8] | growth inhibition ([3]; at 50.0 µM) | growth inhibition [4, 7] | growth inhibition [4, 8] | growth inhibition ([4]; at 50.0 µM) | growth inhibition [5, 7] | growth inhibition [5, 8] | growth inhibition ([5]; at 50.0 µM) | growth inhibition [6, 7] [%] | growth inhibition [6, 8] | growth inhibition ([6]; at 50.0 µM)
1 | CN(C)Cc1ccc(C(C)(C)C)cc1-c1cc(C(C)(C)C)ccc1CN(C)C | 7 | 3% | 1.6% | 7 | -4% | 1.8% | -10% | 2% | -32.4% | 26% | -17% | -40.5% | -27% | -16% | -30.8% | -6 | -9% | 11.9%
2 | CC1C(C(=O)O)CC([N+](=O)[O-])C(Cl)C1[N+](=O)[O-] (configuration not stated) | 13 | 60% | 20.9% | -1 | 83% (active) | 87.4% (active) | -5% | 26% | 82.1% (active) | 15% | 44% | 35.4% | 11% | 88% (active) | 74.7% (active) | 9 | 93% (active) | 54.6%
3 | Cc1ccc(C)c(S(=O)(=O)Nc2c([N+](=O)[O-])cc([N+](=O)[O-])c3ccccc23)c1 | 30 | 35% | 85.7% (active) | 30 | 40% | 86.6% (active) | 47% | 29% | 87.5% (active) | 32% | 54% | 86% (active) | 20% | 30% | 79.8% (active) | 34 | 59% | 83.6% (active)
4 | Oc1cc(F)cc2cccnc12 | 43 | 92% (active) | 92.3% (active) | 46 | 91% (active) | 94.3% (active) | 99% (active) | 99% (active) | 94.1% (active) | 88% (active) | 100% (active) | 92.5% (active) | 100% (active) | 100% (active) | 93.3% (active) | 42 | 99% (active) | 91.3% (active)
5 | Cc1c(N2CCCC2)cc2c(c1NC(=O)c1ccccc1Cl)C(C)(C)CC2(C)C | 11 | 95% (active) | 82.8% (active) | -2 | 89% (active) | 59.5% | 20% | 85% (active) | 73.2% (active) | 0% | 91% (active) | 79.3% (active) | 10% | 80% (active) | 90.7% (active) | 22 | 91% (active) | 80.2% (active)
6 | O=C1C(C=NC(=S)c2ccccc2)=C(O)c2ccccc21 | 22 | 72% (active) | -13.8% | 23 | 68% | -12.1% | 33% | 68% | 2.35% | 20% | 48% | 10.1% | 31% | 81% (active) | -4.7% | 32 | 87% (active) | 6.45%
7 | C#CC(O)c1ccc(Cl)cc1Cl (configuration not stated) | 9 | 96% (active) | 99% (active) | -2 | 95% (active) | 99.5% (active) | 0% | 92% (active) | 95.3% (active) | -1% | 94% (active) | 99.2% (active) | 5% | 96% (active) | 99% (active) | 6 | 98% (active) | 99.1% (active)
8 | CC(C)=CCC/C(C)=C/COC(=O)Nc1ccccc1 | -7 | -5% | 15.7% | -13 | -7% | 18.7% | -2% | 17% | 62.3% | -40% | -5% | 61% | -2% | -1% | 52.8% | -13 | -11% | 10.9%
9 | CC1(c2ccccc2)OC(=O)C=CC1=O (configuration not stated) | 15 | 99% (active) | 99.4% (active) | 28 | 98% (active) | 99.7% (active) | 21% | 97% (active) | 99.5% (active) | 8% | 100% (active) | 99% (active) | 32% | 100% (active) | 99.5% (active) | 27 | 99% (active) | 99.5% (active)
